According to PMC4336329 (PLoS ONE, 2015):
Hit rate of the full screen: of about 310,000 compounds, about 2,200 (0.71%) showed an effect of 50% or more. The effect is printed as a negative number. The sample as a whole holds a higher share of strong results than the screen did.

molecular target: human ether-à-go-go-related gene (hERG) potassium channel (human, UniProt Q12809); assay: primary screen, population patch clamp on CHO cells stably expressing hERG; higher = less effect of the substance
Sequence (Q12809 whole entry, looked up): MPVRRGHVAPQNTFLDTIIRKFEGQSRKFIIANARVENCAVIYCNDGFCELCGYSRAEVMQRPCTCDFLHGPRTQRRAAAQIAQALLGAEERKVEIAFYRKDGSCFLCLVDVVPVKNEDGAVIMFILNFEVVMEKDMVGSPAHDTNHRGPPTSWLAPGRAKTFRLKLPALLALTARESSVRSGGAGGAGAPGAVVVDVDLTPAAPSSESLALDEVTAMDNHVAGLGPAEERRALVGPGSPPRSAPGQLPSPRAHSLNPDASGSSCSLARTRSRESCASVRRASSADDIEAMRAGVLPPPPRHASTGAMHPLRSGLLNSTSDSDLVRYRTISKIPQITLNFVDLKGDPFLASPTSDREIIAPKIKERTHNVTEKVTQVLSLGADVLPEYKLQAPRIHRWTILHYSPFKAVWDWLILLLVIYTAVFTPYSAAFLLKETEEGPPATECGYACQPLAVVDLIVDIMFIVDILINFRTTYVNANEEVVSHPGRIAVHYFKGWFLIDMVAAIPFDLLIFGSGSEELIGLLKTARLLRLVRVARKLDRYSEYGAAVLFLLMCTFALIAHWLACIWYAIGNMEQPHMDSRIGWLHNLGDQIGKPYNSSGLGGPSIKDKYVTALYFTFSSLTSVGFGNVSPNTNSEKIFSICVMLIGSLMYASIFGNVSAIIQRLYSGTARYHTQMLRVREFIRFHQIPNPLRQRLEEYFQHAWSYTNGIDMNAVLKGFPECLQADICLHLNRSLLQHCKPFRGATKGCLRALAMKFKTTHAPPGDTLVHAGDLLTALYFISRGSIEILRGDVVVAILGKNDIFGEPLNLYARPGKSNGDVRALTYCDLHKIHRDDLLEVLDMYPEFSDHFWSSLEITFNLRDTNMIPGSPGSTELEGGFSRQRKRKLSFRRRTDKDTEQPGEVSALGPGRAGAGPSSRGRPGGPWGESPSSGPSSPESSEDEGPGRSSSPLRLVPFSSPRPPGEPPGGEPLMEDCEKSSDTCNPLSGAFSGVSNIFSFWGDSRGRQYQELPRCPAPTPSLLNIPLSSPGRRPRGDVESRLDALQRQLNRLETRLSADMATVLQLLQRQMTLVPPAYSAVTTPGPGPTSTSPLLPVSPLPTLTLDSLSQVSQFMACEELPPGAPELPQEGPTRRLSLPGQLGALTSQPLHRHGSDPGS

In order of falling “hERG current change (%, negative = inhibition) at 1uM” value:
1. Cc1cc(F)ccc1S(=O)(=O)Nc1ccc(O)c(Sc2ncn[nH]2)c1  20.6%
2. CCC(=O)c1ccc(OCC(O)CN2CCOCC2)cc1 (stereo not drawn)  17.8%
3. CC(=O)Nc1ccc(NC(=O)COc2ccc(S(=O)(=O)NC(C)c3ccccc3)cc2)cc1 (stereo not drawn)  17.5%
4. CN(C)c1ccc(/C=C(/NC(=O)c2ccccc2)C(=O)NCCCn2ccnc2)cc1  16.1%
5. CC(C)(C)c1ccc(CSc2cnn(C(C)(C)C)c(=O)c2Cl)cc1  15.7%
6. COc1ccc(/C=C(/NC(=O)c2ccccc2)C(=O)NCCCn2ccnc2)cc1OC  15.3%
7. O=C1Nc2c(c(=O)[nH]c(=O)n2Cc2ccccc2)C1(NS(=O)(=O)c1ccccc1)C(F)(F)F (stereo not drawn)  14.5%
8. CCCCn1c(N)c(N(CC)C(=O)c2ccc(C#N)cc2)c(=O)[nH]c1=O  14.4%
9. COCC(=O)N1CCC(n2nccc2NC(=O)c2ccccc2OC)CC1  14.1%
10. COc1ccccc1/C=C(/NC(=O)c1ccccc1)C(=O)NCCCn1ccnc1  13.6%
11. CN1CCN(c2cnn(-c3ccccc3)c(=O)c2Br)CC1  13.2%
12. CCOC(=O)C(C)(C)N(Cc1ccc(Cl)cc1)S(=O)(=O)c1ccc(Cl)c([N+](=O)[O-])c1  13.2%
13. Cc1ccc(NC(=S)N2CCN(c3ccccn3)CC2)c(C)c1  12.7%
14. Cc1cc(C)cc(NC(=O)C(c2ccccc2)N2CCCC2)c1 (stereo not drawn)  12.6%
15. Cc1nnc(NC(=O)CSc2ccc(-c3ccc(Cl)cc3)nn2)s1  12.4%
16. O=C(Nc1c(C(=O)N2CCOCC2)oc2ccccc12)c1cccc([N+](=O)[O-])c1  11.4%
17. COc1cc(C(=O)Nc2cccc(-c3nc4cc(C)ccc4o3)c2)cc(OC)c1OC  10.6%
18. COc1cc(/C=N/NC(=O)c2ccc3nc[nH]c3c2)cc(OC)c1OC  10.6%
19. O=c1c2c(nc3n1CCS3)c1cc(F)ccc1n2Cc1cc(=O)n2cc(Cl)ccc2n1  10.3%
20. CSc1nn(-c2ccc(C(=O)OC(C(=O)NC(N)=O)C(C)C)cc2)c(=S)s1 (stereo not drawn)  9.82%
21. CCOc1ccc2nc(SCC(=O)N(CC(C)C)c3c(N)n(Cc4ccccc4)c(=O)[nH]c3=O)[nH]c2c1  9.81%
22. Cc1cc(N)n(-c2cc(C)c3ccccc3n2)n1  9.59%
23. CCOC(=O)N1CCN(c2c(NCCCN(C)c3ccccc3)c(=O)c2=O)CC1  9.53%
24. COc1ccc(Cc2noc(CN3CCCC(C(=O)c4cccs4)C3)n2)cc1OC (stereo not drawn)  9.47%
25. CN(C)c1ccc(/C=C(\NC(=O)c2ccccc2)C(=O)NCCCn2ccnc2)cc1  9.45%
26. Cc1cccn2c(=O)c3cc(C(=O)NCCCOC(C)C)sc3nc12  9.15%
27. CCCn1c(SCC(=O)Nc2cccc(F)c2)nc(O)cc1=O  9.12%
28. CC1(C)Cc2c(cnn2-c2ccccc2)C(NC(=O)CCc2ccc(=O)[nH]n2)C1 (stereo not drawn)  8.83%
29. Cn1c(=O)n(C)c2cc(NS(C)(=O)=O)ccc21  8.26%
30. O=C(CSc1ccccc1)Nc1ccc2c(c1)OCCO2  8.08%
31. CCC(=O)c1ccc(OCC(O)Cn2nc(C)cc2C)cc1 (stereo not drawn)  7.89%
32. O=C(Nc1c(C(=O)N2CCN(c3ccccn3)CC2)oc2ccccc12)c1cccc([N+](=O)[O-])c1  7.86%
33. COc1ccc(C(=O)N2CCN(c3ccccc3Cl)CC2)cc1S(=O)(=O)NC1CC1  7.63%
34. C/C(Cn1nc([N+](=O)[O-])cc1C)=N\NC(=O)COc1ccccc1[N+](=O)[O-]  7.38%
35. O=c1[nH]nc(Cc2ccc(-c3cccc(Cl)c3)o2)c2ccccc12  6.53%
36. COCCCn1c(C(=O)NCCN2CCOCC2)cc2c(=O)n3cccc(C)c3nc21  6.14%
37. OC(COc1ccc(OCC(O)CN2CCN(Cc3ccccc3)CC2)cc1)CN1CCN(Cc2ccccc2)CC1 (stereo not drawn)  6.14%
38. O=C(NCCCn1ccnc1)/C(=C\c1ccccc1Cl)NC(=O)c1ccccc1  6.1%
39. CN(C)CCNc1nc2c(c(=O)[nH]c(=O)n2C)n1CC(O)COc1ccc(Cl)cc1 (stereo not drawn)  5.04%
40. CCOC(=O)c1c(NC(=O)c2ccc(N3C(=O)[C@@H]4[C@H](C3=O)[C@H]3C=C[C@@H]4C3)cc2)sc2c1CCCC2  4.8%
41. CCC(=O)c1ccc(OCC(O)Cn2nc(C)c(C(C)=O)c2C)cc1 (stereo not drawn)  4.75%
42. CCC(=O)c1ccc(OCC(O)CN2CCCCC2)cc1.Cl (stereo not drawn)  3.96%
43. COc1ccc(OCC(O)CN2CCN(CC(O)COc3ccc(OC)cc3)CC2)cc1 (stereo not drawn)  3.29%
44. CCOc1ccc(N(CC(=O)Nc2ccc(F)c(F)c2)S(=O)(=O)c2c(C)noc2C)cc1  2.37%
45. Cc1cc(C)cc(N(C(=O)CCC(=O)Nc2ccccn2)C(C(=O)NC(C)C)c2ccc(O)cc2)c1 (stereo not drawn)  1.99%
46. COc1cccc(NC(=O)C2c3cc(OC)c(OC)cc3C(=O)N(C)C2c2cccnc2)c1 (stereo not drawn)  1.83%
47. COCCCn1c(C(=O)N2CCOCC2)cc2c(=O)n3cccc(C)c3nc21  1.75%
48. O=C(Nc1c(C(=O)N2CCN(c3ccccn3)CC2)oc2ccccc12)c1ccc([N+](=O)[O-])cc1  -4.07%
49. O=C(CN1C(=O)CCC1=O)Nc1nc(-c2nc3ccccc3s2)cs1  -4.37%
50. CCOCCCn1c(=NC(C)=O)c(C#N)cc2c(=O)n3cccc(C)c3nc21  -7.46%
51. Cc1ccccc1CN(C)CC(=O)Nc1ccccc1-c1ccccc1  -9.53%
52. Cc1c(C(=O)N2CCN(c3ccc([N+](=O)[O-])cc3)CC2)oc2ccccc12  -12.9%
53. CC1CCN(CC(O)COc2ccc(F)cc2)CC1 (stereo not drawn)  -13.3%
54. CCOCCCn1c(=N)c(C(=O)NCCN2CCOCC2)cc2c(=O)n3cccc(C)c3nc21  -17%
55. COc1ccc(C(=O)N2CCN(c3ccc(F)cc3)CC2)cc1S(=O)(=O)NC1CC1  -17.3%
56. CCCn1c(=N)c(C#N)cc2c(=O)n3cccc(C)c3nc21  -20.2%
57. Cc1cccn2c(=O)c3cc(C#N)c(=O)n(CCCN4CCOCC4)c3nc12  -21.2%
58. C/C(Cn1nc([N+](=O)[O-])cc1C)=N\NC(=O)COc1c(Cl)cc(Cl)cc1Cl  -23.8%
59. OC(COc1ccccc1)CN1CCN(C(c2ccccc2)c2ccccc2)CC1 (stereo not drawn)  -24.1%
60. COc1ccccc1/C=C/CN1CCC(n2nccc2NC(=O)CCc2ccccc2)CC1  -24.8%
61. CN(C)CCNc1nc2c(c(=O)[nH]c(=O)n2C)n1CC(O)COc1ccc(Cl)cc1Cl (stereo not drawn)  -30.6%
62. O=C(NCCCn1ccnc1)/C(=C/c1ccccc1)NC(=O)c1ccccc1  -47.6%
63. OC(COc1ccc(F)cc1)CN1CCN(CC(O)COc2ccc(F)cc2)CC1 (stereo not drawn)  -51.1%
64. C/C(Cn1nc([N+](=O)[O-])cc1C)=N\NC(=O)COc1ccc(Cl)cc1Cl  -51.3%
65. CCC(=O)c1ccc(OCC(O)CN2CCN(C(c3ccccc3)c3ccccc3)CC2)cc1 (stereo not drawn)  -51.4%
66. CC(C)c1ccc(/C=C(\NC(=O)c2ccccc2)C(=O)NCCCn2ccnc2)cc1  -63.2%
67. CCN(CC)CCNc1nc2c(c(=O)[nH]c(=O)n2C)n1CC(O)COc1ccc(Cl)cc1Cl (stereo not drawn)  -66.1%
68. N#Cc1ccc(OCC(O)CN2CCN(C(c3ccccc3)c3ccccc3)CC2)cc1 (stereo not drawn)  -69.5%
69. COCCCn1c(=N)c(C(N)=S)cc2c(=O)n3cccc(C)c3nc21  -70.3%
70. Cc1cccn2c(=O)c3cc(C(N)=S)c(=N)n(CCCOC(C)C)c3nc12  -77.8%
71. Cc1cccn2c(=O)c3cc(C#N)c(=N)n(CCCN4CCOCC4)c3nc12  -78.1%
72. COc1ccc(C(=O)N2CCN(c3cccc(Cl)c3)CC2)cc1S(=O)(=O)NC1CC1  -79.6%
73. O=C(NCCCn1ccnc1)/C(=C\c1ccc(Br)cc1)NC(=O)c1ccccc1  -82.1%
74. O=C(NCCCn1ccnc1)/C(=C/c1ccc(Cl)cc1)NC(=O)c1ccccc1  -82.5%
75. CCOCCCN(C)C1CCN(C(=O)c2oc3ccccc3c2NC(=O)c2ccc([N+](=O)[O-])cc2)CC1  -85.2%
76. CCOCCCn1c(=N)c(C(N)=S)cc2c(=O)n3cccc(C)c3nc21  -85.5%
77. COc1ccccc1C(=O)Nc1ccnn1C1CCN(C/C=C/c2ccccc2)CC1  -85.6%
78. CCOCCCN(C)C1CCN(C(=O)c2oc3ccccc3c2NC(=O)c2cccc([N+](=O)[O-])c2)CC1  -86%
79. COc1ccccc1C(=O)Nc1ccnn1C1CCN(C/C=C/c2ccc(F)cc2)CC1  -86.9%
80. Cc1cccn2c(=O)c3cc(C(N)=S)c(=N)n(CCCN4CCOCC4)c3nc12  -90.5%
81. CCC(=O)c1ccc(OCC(O)Cn2nc(C)c(Br)c2C)cc1 (stereo not drawn)  -100%
